From PubChem
This is a sample that favours compounds with a hit; in the whole collection about 0.35% have one here.
PvdQ inh: blocks Pseudomonas aeruginosa PvdQ acylase activity. AID 488965. purified PvdQ acylase, fluorescence plate reader. 0.063% of 340,000 active. inhibition, % at 10 µM; in the data active means inhibition above about 30%, passing the limit was not always enough; inconclusive means no clear call, values can overlap the other calls;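 further: 0% = vehicle neutral wells and 100% = reference inhibitor wells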
PDI inh: inhibitors of human protein disulfide isomerase; PDI insulin aggregation turbidity, A650, 90 min; inhibition, % at 10 µM; 0.052% of 350,000 active;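 active means mean inhibition across replicates of 30% or more, whatever share of single replicates reach that level; inconclusive means mean inhibition below 30% while every single replicate reaches 30%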
ERp5 inh: blocks human ERp5 reductase activity on insulin; Q15084; ERp5 insulin aggregation, absorbance 650 nm, 90 min; inhibition, % at 9.99 µM; 0.05% of 350,000 active;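 active means mean replicate inhibition above about 25%, with every replicate also reaching it, limit read from the data, passing the limit was not always enough; inconclusive means only one of those two criteria met; inactive means neither criterion met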
Rtt109 Vps75: inhibitors of Candida albicans Rtt109/Vps75 histone acetyltransferase; Q5AAJ8; purified Rtt109/Vps75, ThioGlo CoA-SH fluorescence, 4 h; inhibition, % at 34.9 µM; 0.16% of 330,000 active;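 active means inhibition of at least 50% in every replicate; inconclusive means best replicate reaches 50% inhibition but some replicates fall short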
ERAP1 HTS inh: ERAP1 (human) enzyme inhibition. Q9NZ08. recombinant ERAP1, Leu-AMC fluorescence, 60 min. inhibition, % at 10.7 µM. 0.15% of 340,000 active;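 active means mean replicate inhibition of at least 30%, or all replicates individually reaching that 30% level; inactive means mean below 30% and not every replicate reaching it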;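 further: 0% = neutral control wells and 100% = L-leucinethiol positive control wells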
Target sequence (Q9NZ08 whole entry, looked up): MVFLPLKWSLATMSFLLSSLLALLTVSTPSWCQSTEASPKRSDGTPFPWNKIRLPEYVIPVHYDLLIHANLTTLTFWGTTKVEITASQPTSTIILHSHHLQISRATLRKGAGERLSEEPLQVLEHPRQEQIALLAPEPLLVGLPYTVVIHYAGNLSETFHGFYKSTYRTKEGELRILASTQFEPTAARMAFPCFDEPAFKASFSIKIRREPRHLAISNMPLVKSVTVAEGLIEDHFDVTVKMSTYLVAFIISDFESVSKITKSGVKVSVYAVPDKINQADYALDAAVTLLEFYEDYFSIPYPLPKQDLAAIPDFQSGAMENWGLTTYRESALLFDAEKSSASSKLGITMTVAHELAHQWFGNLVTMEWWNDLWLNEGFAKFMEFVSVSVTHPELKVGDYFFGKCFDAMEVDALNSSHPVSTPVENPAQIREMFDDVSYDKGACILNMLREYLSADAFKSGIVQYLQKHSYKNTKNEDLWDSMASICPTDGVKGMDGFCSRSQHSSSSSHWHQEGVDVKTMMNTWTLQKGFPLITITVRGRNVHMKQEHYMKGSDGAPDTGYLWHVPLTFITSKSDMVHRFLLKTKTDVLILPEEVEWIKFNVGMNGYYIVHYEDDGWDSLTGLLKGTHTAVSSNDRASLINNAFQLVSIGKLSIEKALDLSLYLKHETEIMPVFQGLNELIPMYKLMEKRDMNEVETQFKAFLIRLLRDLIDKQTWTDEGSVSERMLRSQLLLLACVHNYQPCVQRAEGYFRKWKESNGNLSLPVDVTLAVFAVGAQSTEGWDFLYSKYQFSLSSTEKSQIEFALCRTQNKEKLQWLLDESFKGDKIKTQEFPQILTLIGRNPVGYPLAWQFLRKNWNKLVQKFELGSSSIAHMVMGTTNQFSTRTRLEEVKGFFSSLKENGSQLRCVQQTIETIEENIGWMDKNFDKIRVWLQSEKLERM
Starred values were filed as active, the others as inactive; i = inactive; u = inconclusive; x = no result given; + = active, no number; ! = not active in a repeat.

SMILES	PvdQ inh	PDI inh	ERp5 inh	Rtt109 Vps75	ERAP1 HTS inh
c1cnc(N2CCNCC2)nc1	12.3	-6.2	-1.9	13.5	1.3
CN(C)C(=S)SSC(=S)N(C)C	-1.8	-6.8	4.7	154.1*	4.2
CCN(CC)P(=O)(c1n(CC)cc[n+]1CC)N(CC)CC	3.0	0.4	0.9	9.4	108.6*
CCCNC(=O)[C@@H]1[C@@H](CO)[C@@H]2Cn3c(cccc3=O)[C@H]1N2CCC	x	x	-1.2	x	0.3
COC(=O)[C@H]1[C@H](CO)[C@H]2Cn3c(ccc(-c4cccc(F)c4)c3=O)[C@@H]1N2Cc1cccnc1	x	x	1.2	x	-1.1
C[C@H](CO)N1C[C@H](C)[C@@H](CN(C)C(=O)Oc2ccc3ccccc3c2)OCc2cn(nn2)CCCC1=O	x	-1.6	54.5*!	x	-2.2
Cc1cc(OCC(=O)NCc2ccc(S(N)(=O)=O)cc2)c2c3c(c(=O)oc2c1)CCC3	6.0	0.7	28.0*	14.4	-2.2
COc1ccc(CC(C)Nc2cccc(F)c2)cc1 (centres undefined)	36.3*	-34.6	-1.2	-2.2	0.5
C/C=C/c1ccc([C@@H]2[C@H]3CN(C(=O)Cc4cccnc4)CCCCN3[C@H]2CO)cc1	x	x	-2.0	x	0.0
C[n+]1ccc(-c2ccncc2)cc1	-9.0	-3.1	-1.5	-4.4	31.4*
CCCNC(=O)[C@@H]1[C@@H](CO)[C@@H]2Cn3c(cccc3=O)[C@@H]2N1CC	x	x	-1.1	x	-2.0
N=C1c2ccccc2CN1NC(=O)c1ccccc1	0.3	17.8	4.1	50.8*	-4.1
Cc1cc(OCC(=O)NC(Cc2ccc(Cl)cc2)C(=O)O)c2c3c(c(=O)oc2c1)CCCC3 (centres undefined)	-1.3	x	1.8	21.3	31.4*
Cc1cc(OCC(=O)NCc2ccncc2)c2c3c(c(=O)oc2c1)CCC3	-9.7	4.4	3.7	-20.0	0.2
O=c1ccc2cc(O[C@@H]3O[C@@H](CO)[C@H](O)[C@@H](O)[C@@H]3O)c(O)cc2o1	-7.9	-4.6	1.4	i	+
COc1ccc(C#Cc2ccc([C@@H]3[C@@H](CO)N4CCCCN(C(=O)Cc5ccncc5)C[C@H]34)cc2)cc1	x	x	0.5	x	-1.5
Cn1ncnc2c(=O)n(C)c(=O)nc1-2	8.0	174.5*	x	18.2	x
Cc1ccc2c(c1)C1C[N+](C)(CC(=O)c3ccc(Cl)cc3Cl)CCC1N2C(=O)c1ccc(F)cc1 (centres undefined)	-25.2	9.0	0.4	56.6*	22.4
C[N+](C)(C)CC#CCN1CCCC1=O	1.8	8.9	-3.4	3.1	73.4*
O=C(Cc1cccnc1)N1CCCCN2[C@H](C1)[C@H](c1ccc(C#CC3CC3)cc1)[C@@H]2CO	x	x	0.1	x	-0.2
COC(=O)[C@H]1[C@H](CO)[C@H]2Cn3c(ccc(C4=CCCCC4)c3=O)[C@@H]1N2C(=O)CC1CC1	x	x	6.6	x	1.9
O=C(Cc1ccccc1)N1CCCCN2[C@H](C1)[C@H](c1ccc(-c3ccccc3)cc1)[C@@H]2CO	x	x	0.8	x	x
C[C@H]1CN([C@@H](C)CO)C(=O)CCCn2cc(nn2)CO[C@H]1CN(C)C(=O)Oc1ccc2ccccc2c1	x	x	-2.0	x	-2.1
O=C1NC(=O)C(=Cc2cc3c(cc2[N+](=O)[O-])OCO3)C(=O)N1	9.1	22.1	-2.9	73.6*	2.9
O=C1NC(=O)C(=Cc2ccccc2[N+](=O)[O-])C(=O)N1	-7.8	-0.5	-0.4	-6.1	0.5
SMILES	PvdQ inh	PDI inh	ERp5 inh	Rtt109 Vps75	ERAP1 HTS inh
N#Cc1cccc(-c2ccc([C@H]3[C@@H](CO)N4CCCCN(C(=O)Cc5ccccc5)C[C@H]34)cc2)c1	x	x	-0.2	x	-2.2
COCC#Cc1ccc([C@@H]2[C@H]3CN(C(=O)Cc4ccccn4)CCCCN3[C@H]2CO)cc1	x	x	-6.4	x	-2.6
CSc1ncc(/C=C2/C(=O)NC(=O)N(c3ccc(C)cc3)C2=O)cn1	4.7	-6.3	4.7	5.3	7.4
CC[N+](C)(CC)CCCCOc1ccc2c(c1)C(=O)c1cc(OCCCC[N+](C)(CC)CC)ccc1-2	-6.0	-3.6	x	1.1	68.1*
c1ccc(Cc2cnc(N3CCNCC3)nc2)cc1	x	x	-3.2	x	64.2*
CCCC(CCC)C(=O)OC[N+](C)(C)CCOC(=O)C(O)(c1ccccc1)C1CCCC1 (centres undefined)	-20.4	5.3	-0.1	56.7*	-1.2
CC(Cc1ccccc1Sc1ccccc1O)N(C)C (centres undefined)	10.7	37.7*	x	31.2	x
COc1cccc2c1C(=O)c1c(O)c3c(c(O)c1C2=O)CC(O)(C(C)=NO)CC3OC1CC(N)C(O)C(C)O1 (centres undefined)	-21.3	u	-4.1	0.2	32.7*
CCCCCCCCCCCCCCCC[N+](C)(C)C	0.5	0.4	6.4	13.4	42.4*
O=C(C1CC1)N1C[C@@H]2N[C@H](C1)[C@@H]2c1ccc(-c2ccncc2)cc1	x	x	-11.6	x	-3.9
CCC(CO)(C(=O)OC1C[N+]2(C)CCC1CC2)c1ccccc1 (centres undefined)	-12.0	-2.4	3.0	-9.6	72.2*
CSc1ncc(/C=C2/C(=O)NC(=O)N(c3ccc(Cl)cc3)C2=O)cn1	-15.8	0.2	1.8	63.7*	-0.6
C[C@H](CO)N1C[C@H](C)[C@@H](CN(C)C(=O)Oc2cccc3ccccc23)OCc2cnnn2CCCC1=O	x	x	-7.9	x	-3.4
COC(=O)[C@@H]1[C@@H](CO)[C@@H]2Cn3c(ccc(C4=CCCCC4)c3=O)[C@H]1N2CC1CCCCC1	x	x	0.9	x	4.8
CC1=C(O)C(=O)C=C2C1=CC=C1C2(C)CCC2(C)C3CC(C)(C(=O)O)CCC3(C)CCC12C (centres undefined)	-1.8	62.8*	11.3	2.1	1.3
CN(C)CC#Cc1ccc([C@H]2[C@@H](CO)N3CCCCN(C(=O)Cc4ccccn4)C[C@H]23)cc1	x	x	-0.4	x	-1.1
O=c1[nH]sc2cc(F)ccc12	9.9	-5.6	-3.4	-10.6	31.3*
CC[N+]12CCC(CC1)C(C(O)(c1ccccc1)c1ccccc1)C2 (centres undefined)	-19.0	-5.0	-1.3	-5.8	-1.1
COc1cc2c(cc1OC)-c1c(OC)c(OC)cc3c1[C@H](C2)[N+](C)(C)CC3	0.6	-2.8	-3.3	-3.2	79.4*
N#C[C@H](O[C@@H]1O[C@H](CO[C@@H]2O[C@H](CO)[C@@H](O)[C@H](O)[C@H]2O)[C@@H](O)[C@H](O)[C@H]1O)c1ccccc1	-23.7	-4.1	2.3	-2.1	x
CNC(C)Cc1ccc(OC)cc1 (centres undefined)	x	x	2.2	x	-2.3
Cc1ccc2c(c1)C1CN(C)CCC1N2C(=O)c1cccs1 (centres undefined)	-12.4	7.5	2.4	-0.8	x
COC(=O)[C@H]1[C@H](CO)[C@H]2Cn3c(ccc(C4=CCCCC4)c3=O)[C@@H]1N2CC1CCCC1	x	x	-0.9	x	1.2
